Measured values reported in publication PMC4336329 (PLoS ONE, 2015).
The campaign covered roughly 310,000 compounds. About 14,000 (4.5%) showed an effect of 50% or more. The effect is printed as a negative number. Only a selection was taken, and strong results are over-represented in it overall.

Target: human ether-à-go-go-related gene (hERG) potassium channel (human, UniProt Q12809)
Assay: primary screen, population patch clamp on CHO cells stably expressing hERG; higher = less effect of the substance
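Note: peak tail current of the secondary pulse compared with the same well before compound.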

human ether-à-go-go-related gene (hERG) potassium channel, sequence (Q12809 whole entry, looked up): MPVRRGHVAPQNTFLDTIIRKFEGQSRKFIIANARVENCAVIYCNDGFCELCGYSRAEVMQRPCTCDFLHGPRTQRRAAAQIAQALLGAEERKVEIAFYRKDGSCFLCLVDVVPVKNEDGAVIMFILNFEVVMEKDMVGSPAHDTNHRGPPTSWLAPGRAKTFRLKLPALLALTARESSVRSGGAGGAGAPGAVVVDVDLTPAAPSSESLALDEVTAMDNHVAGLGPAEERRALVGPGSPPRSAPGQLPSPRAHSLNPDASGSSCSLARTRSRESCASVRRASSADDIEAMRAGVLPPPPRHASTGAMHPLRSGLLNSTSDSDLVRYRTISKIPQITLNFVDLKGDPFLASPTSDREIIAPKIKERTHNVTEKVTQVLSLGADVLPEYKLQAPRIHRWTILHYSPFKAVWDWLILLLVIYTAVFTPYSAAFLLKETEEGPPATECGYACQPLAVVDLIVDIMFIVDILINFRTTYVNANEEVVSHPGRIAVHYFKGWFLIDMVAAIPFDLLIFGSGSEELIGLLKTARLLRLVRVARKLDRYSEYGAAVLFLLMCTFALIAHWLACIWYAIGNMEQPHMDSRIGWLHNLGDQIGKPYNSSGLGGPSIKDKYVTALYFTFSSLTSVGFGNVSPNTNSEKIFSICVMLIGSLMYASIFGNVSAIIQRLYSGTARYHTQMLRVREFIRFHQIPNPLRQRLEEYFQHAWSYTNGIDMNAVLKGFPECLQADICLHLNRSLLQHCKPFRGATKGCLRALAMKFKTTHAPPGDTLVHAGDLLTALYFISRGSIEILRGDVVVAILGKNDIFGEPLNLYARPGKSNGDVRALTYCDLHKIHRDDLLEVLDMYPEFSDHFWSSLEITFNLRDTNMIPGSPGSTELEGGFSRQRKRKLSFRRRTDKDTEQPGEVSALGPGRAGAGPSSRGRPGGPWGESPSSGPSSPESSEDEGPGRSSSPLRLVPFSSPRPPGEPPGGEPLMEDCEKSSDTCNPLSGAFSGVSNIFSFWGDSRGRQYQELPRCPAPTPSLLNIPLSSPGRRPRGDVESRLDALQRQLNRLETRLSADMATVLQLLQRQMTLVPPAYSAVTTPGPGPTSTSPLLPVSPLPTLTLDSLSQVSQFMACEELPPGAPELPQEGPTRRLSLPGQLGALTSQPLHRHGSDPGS

Row | SMILES | hERG current change (%, negative = inhibition) at 10uM [%]
1 | NC(=O)C1CCN(C2=C(NS(=O)(=O)c3ccccc3)C(=O)c3ccccc3C2=O)CC1 | -13.9
2 | O=C(CNC(=O)C1COc2ccccc2O1)N/N=C/c1cc(Br)c(O)c(Br)c1 (stereo not drawn) | -7.99
3 | COc1ccc(/C=C/C(=O)NCCc2ccc(S(N)(=O)=O)cc2)cc1 | 3.55
4 | Cc1ccc(-n2c(SCC(=O)N3CCOCC3)nnc2-c2cccnc2)cc1C | -16.9
5 | COCCCNC(=O)c1cc(-c2cccnc2)nc2ccccc12 | 16.6
6 | O=C(O)COc1nsnc1N1CCOCC1 | 10.4
7 | Cc1cc(N/N=C/c2ccccc2)nc(NCc2ccccc2)n1 | -2.93
8 | O=C(CN1C(=O)c2cccc3cccc(c23)C1=O)N1CCCCC1 | 0.0571
9 | CCc1cc(=O)oc2cc3occ(-c4ccc(OC)c(F)c4)c3cc12 | 2
10 | CCOC(=O)C1(CCOc2ccccc2)CCN(Cc2cc(OC)c3c(c2)OCO3)CC1 | -72.1
11 | COc1cc2c(cc1OC)/C(=C/c1ccc(Cl)cc1)C(=O)OC2 | -36.4
12 | CCOc1ccccc1C(=O)Nc1cc(OC)ccc1OC | -3.8
13 | Cc1ccsc1C(=O)C1CCCN(Cc2cnn(C(C)C)c2)C1 (stereo not drawn) | -56.4
14 | CC1CCCN(CCC(=O)Nc2ccccc2)C1.Cl (stereo not drawn) | 12.2
15 | CCCCNC(=O)c1ccc(CNS(=O)(=O)c2ccc(Br)cc2)cc1 | 2
16 | CCCN(CC(=O)Nc1ccccc1C)C(=O)C1CCN(c2ncnc3sc(C)c(C)c23)CC1 | -76.2
17 | COC(=O)CCC(=O)OC1(C)C(=O)C2=CN(Cc3ccccc3)C(c3ccc(OC)cc3)=CC2=C(Br)C1=O (stereo not drawn) | 2.01
18 | O=C(/C=C/c1ccc(F)cc1)NC(=S)Nc1ccccc1 | 4.35
19 | O=C(C1CC1)N1CCN(C(c2ccccc2)c2ccccc2)CC1 | 6.33
20 | COc1ccc(CC2(CO)CCN(Cc3ccc(NC(C)=O)cc3)CC2)cc1 | -57.4
21 | CNC(=O)COc1coc(CN2CCN(Cc3ccccc3)CC2)cc1=O | 1.83
22 | CCOC(=O)c1ccccc1NC(=O)COc1cc(=O)n(CC)c2ccccc12 | 5.47

Row | SMILES | hERG current change (%, negative = inhibition) at 10uM [%]
23 | CCc1ccc(NC(=O)c2ccccc2Br)cc1 | -11.2
24 | O=C(NC1CCN(Cc2ccccc2)CC1)c1c(Cl)cccc1Cl | -10.7
25 | O=C(COC(=O)c1ccccc1NC(=O)c1ccco1)NC1CCS(=O)(=O)C1 (stereo not drawn) | -2.03
26 | COc1ccc(C(=S)N2CCN(c3cccc(Cl)c3)CC2)c(OC)c1 | 3.25
27 | Cl.c1ccc(-c2csc(=Nc3cccnc3)n2CC2CCCO2)cc1 (stereo not drawn) | -31.4
28 | CC1CCCCN1CC(O)COCc1ccccc1.Cl (stereo not drawn) | 5.66
29 | CC1(C)C/C(=N\NC(=S)Nc2ccccc2F)c2cc(O)ccc2O1 | -18.8
30 | CCCCOc1cccc(C(=O)Nc2ccccc2N2CCCC2)c1 | 5.59
31 | COCCNS(=O)(=O)c1ccc(OCC(=O)N2CCc3ccccc3C2)c(Cl)c1 | -43.5
32 | O=C(Nc1nccs1)C12CC3CC(C1)CC(C(=O)Nc1nccs1)(C3)C2 | -11.1
33 | O=C(COc1ccccc1)NCC(c1ccco1)N1CCN(c2ccc(F)cc2)CC1 (stereo not drawn) | -41
34 | CCOC(=O)C1CCN(C(C(=O)NC2CCCC2)c2ccc(C)cc2)CC1 (stereo not drawn) | -21.8
35 | Cc1ccc(C(=O)c2coc3ccc(O)cc23)cc1 | 23.2
36 | Cc1cccc(-n2nc3c([n+]2[O-])CCc2nonc2-3)c1C | 11.4
37 | Cc1ccc(C(=O)CSc2nc3ccccc3c(=O)n2N)o1 | -1.95
38 | O=C(NCCCCCc1nc2ccccc2[nH]1)c1ccccc1Cl | -6.43
39 | COc1ccc(CNCCc2ccc(Cl)cc2)c(OC)c1OC.O=C(O)C(=O)O | -51.6
40 | CN1CCc2nc(SCc3cccc(Br)c3)c(C#N)cc2C1 | -11.7
41 | Cc1ccc(S(=O)(=O)N(CC(O)CN(C)C)c2ccccc2)cc1.Cl (stereo not drawn) | -65.6
42 | CCOc1ccc(NC(=S)N(CCN2CCOCC2)Cc2cc3cc4c(cc3[nH]c2=O)OCO4)cc1 | -34.6
43 | Cn1cnc(S(=O)(=O)N2CCN(C(c3ccc(F)cc3)c3ccc(F)cc3)CC2)c1 | -7.05
44 | Cc1ccc(S(=O)(=O)Nn2c(C)ccc2C)cc1 | 15.3

Row | SMILES | hERG current change (%, negative = inhibition) at 10uM [%]
45 | COc1ccc2c(c1OC)CN(C)CCc1cc3c(cc1C(O)C2)OCO3 (stereo not drawn) | -27.1
46 | CS(=O)(=O)N1CCN(c2ccccc2NC(=O)c2ccc([N+](=O)[O-])o2)CC1 | -25.2
47 | Cc1ccc(-c2nc(N)c3c(-c4ccc(C)cc4)nn(C(C)(C)C)c3n2)cc1 | -1.71
48 | C=CCCC(=O)NC1CC(C)(C)Cc2c1cnn2-c1cccc(F)c1 (stereo not drawn) | -68.4
49 | CC(CNC(=O)c1ccc(OC2CCN(Cc3ccccn3)CC2)cc1)c1ccccc1 (stereo not drawn) | -76.5
50 | NS(=O)(=O)c1ccc(CCNC(=O)CCS(=O)(=O)c2ccc(Br)cc2)cc1 | 19.2
51 | Cc1occc1C(=O)NNS(=O)(=O)c1ccc([N+](=O)[O-])cc1 | 10.5
52 | O=C(COC(=O)c1cc([N+](=O)[O-])ccc1N1CCOCC1)NC1CCCCC1 | -30.7
53 | CCc1ccc(C(C)NC(=O)/C(C#N)=C\c2cn[nH]c2-c2ccccc2)cc1 (stereo not drawn) | -1.91
54 | COCn1c(-c2ccccc2)nc2ccccc21 | -5.43
55 | O=C(CSc1nnc(-c2ccc(Cl)cc2)n1-c1ccc(Cl)cc1)N/N=C/c1ccco1 | -41.7
56 | O=C(CCCc1nc2ccccc2s1)NCc1cccnc1 | 0.483
57 | O=C(CCN1CCOCC1)Nc1ccc(Br)cc1C(=O)c1ccccc1 | -19.6
58 | CC1=NNC(=O)C1CCC(=O)N/N=C(\C)c1ccccc1 (stereo not drawn) | 28.3
59 | Cc1cc2ccc3ccccc3c2cc1CN(C)C.Cl | -51.9
60 | O=C(COC(=O)/C=C/c1ccc([N+](=O)[O-])cc1)NCc1ccccc1 | 2.07
61 | CCN1CCN(c2ccc(S(=O)(=O)N3CCOCC3)cc2NC(=O)c2ccc(Cl)cc2Cl)CC1 | -38.4
62 | Cc1cc(C)n2nc(CC(=O)NC3CCCCCC3)nc2n1 | 5.03
63 | CCn1c(SCC(=O)Nc2cccc(NC(C)=O)c2)nnc1-c1ccco1 | 14.8
64 | CCn1ccnc1CN(C)Cc1cn(-c2ccccc2)nc1-c1ccc(OC)cc1F | -44.9
65 | COc1ccc(C(=O)Nc2nc3ccccc3s2)cc1 | 11.6
66 | O=C1NC(=S)N/C1=C/c1cc([N+](=O)[O-])ccc1N1CCOCC1 | -62.9

Row | SMILES | hERG current change (%, negative = inhibition) at 10uM [%]
67 | CCc1ccc(NC(=O)Nc2ccncc2)cc1 | -20.9
68 | CCOC(=O)C1(C)/C(=N/Nc2ccccc2Cl)C(=O)C(=O)N1c1ccccc1 (stereo not drawn) | 6.03
69 | Cn1nc(C(=O)N2CCN(S(=O)(=O)c3ccccc3)CC2)c2ccccc2c1=O | -23
70 | COc1ccc(C(=O)NCC(=O)OCC(=O)c2ccc3c(c2)NC(=O)CO3)cc1 | -65.1
71 | COc1ccc(CC2(CO)CCN(C(C)Cc3ccc(Cl)cc3)CC2)cc1 (stereo not drawn) | -80.4
72 | CCC(C)(C)NC(=O)C(C(C)C)N(CC1CCCO1)C(=O)CNS(=O)(=O)c1ccccc1 (stereo not drawn) | -2.21
73 | O=C(NCCc1ccccn1)c1ccc(OC(F)F)cc1 | -24.7
74 | CN1CCN(CCCNC(=O)c2ccc3c(Cl)c4c(nc3c2)CCCC4)CC1 | -6.81
75 | CC1(C)CC(=O)C2=C(C1)OC1=C(C(=O)CC(C)(C)C1)C2c1ccccc1 | 16.9
76 | Cc1ccc2nc(C3CCN(CC(=O)Nc4ccc5c(c4)OCCO5)CC3)[nH]c2c1 | -50.6
77 | CCCC(=O)NC1CCCc2c1cnn2-c1ccc(C)c(C)c1 (stereo not drawn) | -72
78 | O=c1c2ccccc2ncn1-c1ccc([N+](=O)[O-])c(C(F)(F)F)c1 | -3.74
79 | Cc1cccc(Nc2nc(N)nc(CN3CCN(c4ccccc4)CC3)n2)c1 | -54.5
80 | O=C(CCn1c(=O)oc2ccccc21)Nc1ccc(C(=O)O)cc1 | -45
81 | O=C(Nn1cnc2ccccc2c1=O)c1ccccc1 | 12.7
82 | Cc1cc(NC(=O)CCCC(=O)OCC(F)(F)C(F)F)cc(C)c1C(=O)O | 20.1
83 | COc1ccc2c(c1)c(C(=O)CN1CCC3(CC1)OCCO3)c(C)n2Cc1ccccc1 | -53
84 | CC(=O)N(CC(=O)O)c1ccccc1 | 10.5
85 | CN(C)CCCNC(=O)CC(c1ccc(F)cc1)c1ccco1 (stereo not drawn) | -37.3
86 | Cc1nc2c(C#N)cnn2c2c1CCN(Cc1ccccc1)N2C | -58
87 | COc1ccc(C)c2sc(NNC(=O)COc3ccccc3)nc12 | 6.35
